Bioassay records: PubChem BioAssay, NMMLSC
CIT2-GFP yeast: modulators of CIT2-GFP expression in yeast, primary screen, S. cerevisiae, GFP fusion, multiplex flow cytometry, MLPCN library. actives 0.065% (n = 320,000). S. cerevisiae CIT2-GFP strain, 3 h; 100 means same as DMSO wells. GFP response vs DMSO, % at 10 µM;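 active = GFP response relative to DMSO above a set limit, near the screen mean plus 3 SD, cut at about 150% in these data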;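 also: ratio of well median GFP fluorescence to mean of DMSO wells on the plate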
AGP1-GFP MLPCN: modulators of AGP1-GFP expression in yeast TOR pathway, primary screen, cell-based, multiplex flow cytometry, S. cerevisiae, MLPCN library; 3 h; GFP as percent of DMSO wells; GFP response vs DMSO, % at 10 µM; actives 0.02% (n = 320,000); AID 2066, 2009;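 active = GFP response relative to DMSO above a set limit, near screen average plus 3 SD, cut at about 150% in these data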;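 also: median GFP channel fluorescence of the gated AGP1 strain per well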
MEP2-GFP yeast: modulators of MEP2-GFP levels in yeast, primary screen, S. cerevisiae, multiplex flow cytometry, MLPCN library; S. cerevisiae MEP2-GFP strain, 3 h; 100% = DMSO control level; GFP response vs DMSO, % at 10 µM; actives 0.51% (n = 330,000);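 active = GFP response versus DMSO above a set limit, roughly screen mean plus 3 SD, cut at about 180% in these data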;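 also: median GFP fluorescence of the barcode-gated MEP2-GFP cells per well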
RPL19A-GFP yeast: RPL19A-GFP expression modulators in yeast, primary screen, cell-based, S. cerevisiae, multiplex flow cytometry, MLPCN; S. cerevisiae RPL19A-GFP strain, 3 h; stronger effect = lower value; percent response vs DMSO, % at 10 µM; actives 0.3% (n = 330,000);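 active = percent response vs DMSO below 50%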;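 also: median channel GFP fluorescence of the barcoded RPL19A-GFP strain; ratio of sample median GFP to plate DMSO average so 100% = DMSO; lower means less RPL19A-GFP as with rapamycin TOR inhibition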
LAP4 TOR yeast: modulators of LAP4-GFP expression in yeast, primary screen, S. cerevisiae, multiplex flow cytometry, MLPCN library; actives 0.34% (n = 320,000); GFP response vs DMSO, % at 10 µM; AID 2023, 2009; 3 h; median GFP as percent of DMSO wells;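 active = GFP response vs DMSO above a set limit, about the screen mean plus 3 SD, cut at about 150% in these data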
LAP4-GFP pick2: LAP4-GFP expression modulators in yeast, confirmation, cell-based, second cherry pick, flow cytometry. shares compounds with LAP4 TOR yeast. S. cerevisiae LAP4-GFP strain, 3 h. GFP response vs DMSO, % at 10 µM. actives 20% (n = 590). AID 2621, 2010;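 active = GFP signal as percent of the solvent control above about 150%, meaning raised reporter expression, limit read from the data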;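 also: ratio of well median GFP fluorescence to plate DMSO mean so 100% = DMSO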
MEP2-GFP pick2: modulators of MEP2-GFP levels in yeast, confirmation, S. cerevisiae, flow cytometry GFP, second cherry picks | S. cerevisiae MEP2-GFP strain, 3 h | GFP response vs DMSO, % at 10 µM | AID 2622, 2010 | shares compounds with LAP4 TOR yeast | actives 10% (n = 590);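 active = GFP signal above 150% of the solvent control wells, that is a rise of more than half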;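 also: median channel GFP fluorescence of all gated yeast cells per well; ratio of median GFP to plate DMSO average so 100% = DMSO level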
RPL19A GFP CP2: RPL19A-GFP modulators in TOR pathway yeast, confirmation, cell-based, S. cerevisiae, flow cytometry, second cherry pick. shares compounds with LAP4 TOR yeast. S. cerevisiae RPL19A-GFP strain, 3 h; stronger effect = lower value; 100% means same as DMSO wells. GFP response vs DMSO, % at 10 µM. actives 3% (n = 590);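 active = under 65% GFP response relative to DMSO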;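 also: median GFP channel fluorescence per well over the all cells gate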
CIT2 GFP CP2: modulators of CIT2-GFP expression in yeast, confirmation, flow cytometry, second cherry pick, single plex. shares compounds with LAP4 TOR yeast. actives 8% (n = 590). GFP response vs DMSO, % at 10 µM. S. cerevisiae CIT2-GFP strain, 3 h; DMSO control wells read 100%;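 active = GFP response vs DMSO above about 150%, limit read from the data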;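 also: median green fluorescence per well over all gated yeast cells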
AGP1 GFP CP2: AGP1-GFP expression modulators, hit retest, confirmation, cell-based, flow cytometry, S. cerevisiae, cherry pick set 2. S. cerevisiae AGP1-GFP strain, 3 h. 590 tested, under 10 active. percent response vs DMSO, % at 10 µM. shares compounds with LAP4 TOR yeast;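 active = over 150 percent of DMSO response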;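 also: median GFP channel fluorescence over all cells without mother daughter split; sample median GFP divided by mean DMSO control so 100% equals DMSO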
s288c autofluor: compound autofluorescence in yeast s288c, dose response, artefact control for yeast TOR pathway GFP screen, s288c strain | 610 tested, under 10 active | AID 2757, 2010 | shares compounds with LAP4 TOR yeast | S. cerevisiae s288c, 520 nm autofluorescence, flow cytometry, 3 h; stronger effect = higher value; zero means same as solvent-only cells | fluorescence change (kMESF span) at 33 µM;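 active = fluorescence span over the dose series, or activity score, above about 33, limit read from the data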
s288c autofl DR: autofluorescence of compounds in yeast s288c, dose response, artefact control for yeast TOR pathway GFP screen, primary hits, KU SAR, s288c parental. shares compounds with LAP4 TOR yeast. S. cerevisiae s288c parental, compound autofluorescence, flow cytometry, 3 h. fluorescence change (span) at 33 µM. 110 tested, under 10 active. AID 488829, 2010;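 active = fluorescence change span, or the activity score built from it, above 25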
TORC1 bypass: wild-type yeast growth inhibition sparing TORC1 bypass cells, mechanism study for yeast TOR pathway GFP screen, BY4741 wild type, TORC1 bypass strain. shares compounds with LAP4 TOR yeast. S. cerevisiae BY4741 spot growth rating, 48-72 h; stronger effect = lower value. growth rating (0-3) at 30 µM. 120 tested, under 10 active. AID 504456, 2011;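 active = growth rating at most 1 for wild type yeast while the TORC1 bypass strain still grows fully, rated 3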
* = called active by the depositor; . = not tested or not shown. This is a sample that favours compounds with a hit; in the whole collection about 0.92% have one here.

SMILES	CIT2-GFP yeast	AGP1-GFP MLPCN	MEP2-GFP yeast	RPL19A-GFP yeast	LAP4 TOR yeast	LAP4-GFP pick2	MEP2-GFP pick2	RPL19A GFP CP2	CIT2 GFP CP2	AGP1 GFP CP2	s288c autofluor	others
NC(=O)CSc1nnc(SCc2ccc(F)cc2)s1	.	91	99	92	87	.	.	.	.	.	.
CN(C)c1ccc(/C=C/c2cc[n+](C)cc2)cc1	182*	123	249*	116	199*	.	.	.	.	.	11
Cc1csc(=O)n1CCC(=O)OCc1nnc(-c2ccc([N+](=O)[O-])cc2)o1	99	93	101	92	100	.	.	.	.	.	.
COc1ccc(C(=O)/C=C2/C(=O)Nc3ccccc32)cc1	74	71	97	103	167*	.	.	.	.	.	-0.2
N#C/C(=C\c1cc(Br)ccc1F)C(=O)NC1CC1	74	98	94	98	156*	156*	111	95	122	102	0.51
CCN(CC)c1ccc2cc(-c3nc(-c4ccc(OC)cc4)cs3)c(=O)oc2c1	204*	94	221*	119	160*	.	.	.	.	.	7.5
Cc1ccc(C(=O)/C=C/C(=O)c2ccc(C)cc2)cc1	93	84	93	97	168*	.	.	.	.	.	0.61
O=C1C(Cl)=C(NCCc2ccccc2)C(=O)N1CCc1ccccc1	82	91	90	91	96	.	.	.	.	.	0.1
Cc1sc2ncnc(N/N=C/c3cccc(O)c3)c2c1C	97	95	100	97	96	.	.	.	.	.	.
COC(=O)c1ccc(SCc2cnc(Cl)s2)cc1	91	88	100	89	86	.	.	.	.	.	.
Oc1c(I)cc(I)c2cccnc12	148	96	111	100	238*	167*	147	82	113	94	1.2	s288c autofl DR=0.9;TORC1 bypass=3
O=c1/c(=C/c2cccc3ccccc23)sc2ncnn12	107	81	91	106	155*	.	.	.	.	.	0.81	s288c autofl DR=0.49;TORC1 bypass=3
CCc1ccc2[nH]c(=O)c(CN(CCN(CC)CC)C(=S)NCc3ccco3)cc2c1	95	99	98	96	96	.	.	.	.	.	.
COc1ccc(CCNC2=C(Cl)C(=O)N(CCc3ccccc3)C2=O)cc1OC	90	97	112	98	109	.	.	.	.	.	0
O=C1C(=O)N(CCN2CCOCC2)C(c2cccc(Cl)c2)/C1=C(\O)c1ccc2c(c1)OCCO2 (stereo unspecified)	107	27	136	50	93	100	98	97	112	98	.
O=C(NCC1CC1)c1cccc2c1C(=O)c1ccc(-c3ccc(OC(F)(F)F)cc3)cc1S2(=O)=O	102	96	94	98	89	.	.	.	.	.	.
C#CCOCCOCCOCCNc1nc(N2CCN(C(=O)CCCCCCCCCCNC(=O)[C@H]([C@@H](C)CC)n3cc(CCCCCN)nn3)CC2)nc(N2CCN(C(=O)CCCCCCCCCCNC(=O)[C@@H]([C@H](C)O)n3cc(C)nn3)CC2)n1	63	75	91	88	121	.	.	.	.	.	.
COCCCNC(=O)C(=O)NCC1CCCN1S(=O)(=O)c1cccs1 (stereo unspecified)	67	100	106	77	205*	101	103	101	101	99	.
Cc1ccc(C(=O)Oc2oc(-c3ccco3)nc2C=Nc2ccc(Cl)cc2)cc1	93	75	96	100	223*	.	.	.	.	.	0.2
CCOc1ccccc1N1CCN(C(=O)CC(C)C)CC1	99	101	101	100	91	.	.	.	.	.	.
Cn1c(=O)c2ccccc2n(Cc2ccccc2F)c1=O	100	98	99	98	100	.	.	.	.	.	.
Cc1cc(=O)[nH]c(N/N=C/c2sccc2C)n1	101	105	107	104	100	.	.	.	.	.	.
CC(C)(O)C#Cc1ccc(CN2CCN(C3CCCC3)C(CCO)C2)cc1 (stereo unspecified)	89	110	93	86	169*	99	105	100	103	100	.
C[C@]12C=CC(=O)C=C1CC[C@@H]1[C@@H]2[C@@H](O)C[C@@]2(C)[C@H]1CC[C@]2(O)C(=O)COC(=O)CCC(=O)NCCc1ccc(O)cc1	102	100	111	105	99	.	.	.	.	.	.
CC1=CN2C(=N)/C(=C/c3ccco3)C(=O)N=C2S1	104	89	103	104	99	.	.	.	.	.	.
CCn1cc(C(=O)NCCC(C)C)c(=O)c2cc(F)c(N3CCN(C(=O)c4ccco4)CC3)cc21	97	100	103	100	94	.	.	.	.	.	.
CC(=O)/C(N=Nc1ccc(-n2ccc(C(F)(F)F)n2)cc1)=C(\C)O	91	99	105	98	110	.	.	.	.	.	.
COc1ccc(C2=CC3=C(Br)C(=O)C(C)(O)C(=O)C3=CO2)cc1 (stereo unspecified)	57	14	117	42*	98	125	150*	34*	160*	24	3.2
